Assay results as given in the supplement of paper PMC11732987, “Enantioselective OTUD7B fragment discovery through chemoproteomics screening and high-throughput optimisation” (Communications Chemistry, 2025).

Legend:
Assay in all cases: log2 ratio of Biotin-Ahx-Ub-VS probe labelling (fragment/DMSO); higher = less target engagement (more negative = stronger competition), active = hit call of the paper (q ≤ 0.05, log2 ratio ≤ -1)
Conditions in all cases: compound concentration: 200 uM; treatment time: 3 h
[1] = molecular target: T1, USP19 (UniProt O94966)
T1 sequence (whole entry): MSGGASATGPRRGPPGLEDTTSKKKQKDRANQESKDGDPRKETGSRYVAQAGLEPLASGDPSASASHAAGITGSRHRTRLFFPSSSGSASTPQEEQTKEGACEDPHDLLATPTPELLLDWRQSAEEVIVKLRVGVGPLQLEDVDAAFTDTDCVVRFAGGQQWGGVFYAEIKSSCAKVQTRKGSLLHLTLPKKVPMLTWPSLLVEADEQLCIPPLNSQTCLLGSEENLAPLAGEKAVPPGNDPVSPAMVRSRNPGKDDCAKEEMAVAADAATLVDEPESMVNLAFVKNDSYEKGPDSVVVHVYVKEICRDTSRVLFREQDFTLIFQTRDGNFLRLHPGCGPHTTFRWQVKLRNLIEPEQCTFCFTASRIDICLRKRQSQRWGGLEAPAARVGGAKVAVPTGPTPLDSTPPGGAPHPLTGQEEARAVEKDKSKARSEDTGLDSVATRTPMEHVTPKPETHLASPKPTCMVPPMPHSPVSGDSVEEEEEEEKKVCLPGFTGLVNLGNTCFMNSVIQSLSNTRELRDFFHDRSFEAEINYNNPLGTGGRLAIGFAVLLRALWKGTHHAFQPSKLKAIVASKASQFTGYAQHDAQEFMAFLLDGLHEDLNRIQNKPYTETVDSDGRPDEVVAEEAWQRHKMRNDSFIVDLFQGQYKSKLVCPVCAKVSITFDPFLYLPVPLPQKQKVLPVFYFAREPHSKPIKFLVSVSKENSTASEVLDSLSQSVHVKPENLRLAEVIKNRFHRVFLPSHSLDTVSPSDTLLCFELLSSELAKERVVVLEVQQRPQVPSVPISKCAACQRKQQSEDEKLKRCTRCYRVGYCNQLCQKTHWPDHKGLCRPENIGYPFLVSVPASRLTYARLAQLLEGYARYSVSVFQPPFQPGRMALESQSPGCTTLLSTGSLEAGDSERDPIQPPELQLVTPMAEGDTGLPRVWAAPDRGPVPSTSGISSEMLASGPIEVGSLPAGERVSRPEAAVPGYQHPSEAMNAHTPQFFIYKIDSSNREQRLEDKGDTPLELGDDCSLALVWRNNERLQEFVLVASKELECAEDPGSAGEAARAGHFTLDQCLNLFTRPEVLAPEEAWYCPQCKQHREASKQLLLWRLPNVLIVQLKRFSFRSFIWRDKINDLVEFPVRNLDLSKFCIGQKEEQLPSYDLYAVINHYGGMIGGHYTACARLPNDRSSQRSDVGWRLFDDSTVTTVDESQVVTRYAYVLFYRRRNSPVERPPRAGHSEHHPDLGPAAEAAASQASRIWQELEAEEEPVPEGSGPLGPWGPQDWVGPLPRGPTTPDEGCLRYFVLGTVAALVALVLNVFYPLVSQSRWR
How it was run: (§1)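 Labelling with Biotin-Ahx-Ub-VS (0.5 µM final, 1 h) followed a 3 h triplicate treatment of HEK293T lysate (495 µg per sample, Tris/CHAPS/IGEPAL buffer with protease inhibitors) with fragment at 200 µM or vehicle. Labelled DUBs were NeutrAvidin-enriched, digested with LysC and trypsin, and run by diaPASEF LC-MS/MS. The values, average log2 fragment/vehicle ratios by unpaired t-test, come from global-median-normalised Spectronaut label-free quantities. Proteins with ≥2 unique peptides were used.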

[2] = molecular target: T2, USP22 (UniProt Q9UPT9)
T2 sequence (whole entry): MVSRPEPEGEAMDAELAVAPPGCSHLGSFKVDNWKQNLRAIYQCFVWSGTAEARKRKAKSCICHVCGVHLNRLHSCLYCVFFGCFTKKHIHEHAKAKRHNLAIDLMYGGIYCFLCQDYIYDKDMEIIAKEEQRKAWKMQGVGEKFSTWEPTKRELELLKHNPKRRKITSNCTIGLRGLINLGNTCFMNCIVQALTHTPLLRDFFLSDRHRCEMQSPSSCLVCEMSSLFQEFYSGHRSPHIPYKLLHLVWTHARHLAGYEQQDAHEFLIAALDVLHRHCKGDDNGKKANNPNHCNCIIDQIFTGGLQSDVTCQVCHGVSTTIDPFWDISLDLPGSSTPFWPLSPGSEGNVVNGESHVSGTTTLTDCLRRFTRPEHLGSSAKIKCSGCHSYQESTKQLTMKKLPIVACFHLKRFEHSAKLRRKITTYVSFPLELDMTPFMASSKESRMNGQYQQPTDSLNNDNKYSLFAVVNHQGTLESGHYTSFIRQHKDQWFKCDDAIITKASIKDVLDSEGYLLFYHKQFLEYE
How it was run: as §1

[3] = molecular target: USP24 (UniProt Q9UPU5)
How it was run: as §1

[4] = molecular target: T3, USP25 (UniProt Q9UHP3)
T3 sequence (whole entry): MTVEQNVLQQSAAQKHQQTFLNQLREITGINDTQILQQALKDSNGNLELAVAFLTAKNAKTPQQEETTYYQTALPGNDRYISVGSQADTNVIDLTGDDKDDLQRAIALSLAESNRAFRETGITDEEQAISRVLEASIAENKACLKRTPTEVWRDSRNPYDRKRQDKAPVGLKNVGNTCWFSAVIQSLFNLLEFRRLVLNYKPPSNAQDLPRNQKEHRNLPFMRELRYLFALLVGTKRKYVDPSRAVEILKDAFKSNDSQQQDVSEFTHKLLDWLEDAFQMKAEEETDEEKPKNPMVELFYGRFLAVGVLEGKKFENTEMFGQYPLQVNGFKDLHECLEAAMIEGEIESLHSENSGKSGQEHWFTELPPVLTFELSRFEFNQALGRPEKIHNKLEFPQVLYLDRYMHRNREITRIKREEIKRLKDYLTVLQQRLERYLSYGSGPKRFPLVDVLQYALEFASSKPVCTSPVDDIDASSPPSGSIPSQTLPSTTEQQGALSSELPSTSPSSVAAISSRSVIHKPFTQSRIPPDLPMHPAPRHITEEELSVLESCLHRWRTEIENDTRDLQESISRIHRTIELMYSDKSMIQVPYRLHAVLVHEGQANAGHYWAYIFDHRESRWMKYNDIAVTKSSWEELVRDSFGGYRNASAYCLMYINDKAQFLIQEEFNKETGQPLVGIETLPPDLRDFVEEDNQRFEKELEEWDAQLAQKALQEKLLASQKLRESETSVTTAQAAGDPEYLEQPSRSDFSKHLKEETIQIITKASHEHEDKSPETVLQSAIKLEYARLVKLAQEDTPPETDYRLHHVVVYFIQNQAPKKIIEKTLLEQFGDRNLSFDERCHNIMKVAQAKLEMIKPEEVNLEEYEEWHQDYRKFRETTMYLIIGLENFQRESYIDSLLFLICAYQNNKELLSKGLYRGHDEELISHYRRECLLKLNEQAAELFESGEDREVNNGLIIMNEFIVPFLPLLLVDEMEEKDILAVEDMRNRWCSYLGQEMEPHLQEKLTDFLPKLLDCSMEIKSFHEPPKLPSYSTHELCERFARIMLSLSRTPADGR
How it was run: as §1

[5] = molecular target: T4, USP28 (UniProt Q96RU2)
T4 sequence (whole entry): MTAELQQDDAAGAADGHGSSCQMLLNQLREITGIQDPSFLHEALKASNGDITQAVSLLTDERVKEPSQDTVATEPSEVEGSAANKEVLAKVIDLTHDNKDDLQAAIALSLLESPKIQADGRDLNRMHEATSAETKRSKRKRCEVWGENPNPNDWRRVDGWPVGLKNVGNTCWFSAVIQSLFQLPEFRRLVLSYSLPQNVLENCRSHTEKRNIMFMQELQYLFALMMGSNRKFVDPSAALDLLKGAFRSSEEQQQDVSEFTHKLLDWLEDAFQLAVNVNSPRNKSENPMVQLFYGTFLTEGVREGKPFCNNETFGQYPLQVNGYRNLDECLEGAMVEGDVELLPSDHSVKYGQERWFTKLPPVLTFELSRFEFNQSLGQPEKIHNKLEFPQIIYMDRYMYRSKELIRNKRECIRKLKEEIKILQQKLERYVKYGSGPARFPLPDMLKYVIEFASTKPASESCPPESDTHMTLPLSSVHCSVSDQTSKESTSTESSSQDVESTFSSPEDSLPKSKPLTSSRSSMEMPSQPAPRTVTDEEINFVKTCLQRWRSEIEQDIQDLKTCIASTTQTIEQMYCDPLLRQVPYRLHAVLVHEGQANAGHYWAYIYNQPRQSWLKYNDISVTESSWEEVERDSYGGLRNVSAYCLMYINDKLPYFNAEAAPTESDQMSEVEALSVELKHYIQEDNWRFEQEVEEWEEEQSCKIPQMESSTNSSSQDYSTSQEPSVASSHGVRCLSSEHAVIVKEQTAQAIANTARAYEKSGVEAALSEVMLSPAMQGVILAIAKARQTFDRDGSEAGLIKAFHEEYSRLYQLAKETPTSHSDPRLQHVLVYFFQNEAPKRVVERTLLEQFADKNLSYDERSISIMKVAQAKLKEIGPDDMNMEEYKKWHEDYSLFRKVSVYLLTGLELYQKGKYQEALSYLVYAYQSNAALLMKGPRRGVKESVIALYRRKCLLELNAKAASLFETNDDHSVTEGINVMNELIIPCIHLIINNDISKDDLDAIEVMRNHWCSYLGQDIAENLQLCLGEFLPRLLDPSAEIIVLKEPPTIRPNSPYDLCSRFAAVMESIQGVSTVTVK
How it was run: as §1

Measured: log2 ratio of Biotin-Ahx-Ub-VS probe labelling

USP24, sequence (Q9UPU5 whole entry): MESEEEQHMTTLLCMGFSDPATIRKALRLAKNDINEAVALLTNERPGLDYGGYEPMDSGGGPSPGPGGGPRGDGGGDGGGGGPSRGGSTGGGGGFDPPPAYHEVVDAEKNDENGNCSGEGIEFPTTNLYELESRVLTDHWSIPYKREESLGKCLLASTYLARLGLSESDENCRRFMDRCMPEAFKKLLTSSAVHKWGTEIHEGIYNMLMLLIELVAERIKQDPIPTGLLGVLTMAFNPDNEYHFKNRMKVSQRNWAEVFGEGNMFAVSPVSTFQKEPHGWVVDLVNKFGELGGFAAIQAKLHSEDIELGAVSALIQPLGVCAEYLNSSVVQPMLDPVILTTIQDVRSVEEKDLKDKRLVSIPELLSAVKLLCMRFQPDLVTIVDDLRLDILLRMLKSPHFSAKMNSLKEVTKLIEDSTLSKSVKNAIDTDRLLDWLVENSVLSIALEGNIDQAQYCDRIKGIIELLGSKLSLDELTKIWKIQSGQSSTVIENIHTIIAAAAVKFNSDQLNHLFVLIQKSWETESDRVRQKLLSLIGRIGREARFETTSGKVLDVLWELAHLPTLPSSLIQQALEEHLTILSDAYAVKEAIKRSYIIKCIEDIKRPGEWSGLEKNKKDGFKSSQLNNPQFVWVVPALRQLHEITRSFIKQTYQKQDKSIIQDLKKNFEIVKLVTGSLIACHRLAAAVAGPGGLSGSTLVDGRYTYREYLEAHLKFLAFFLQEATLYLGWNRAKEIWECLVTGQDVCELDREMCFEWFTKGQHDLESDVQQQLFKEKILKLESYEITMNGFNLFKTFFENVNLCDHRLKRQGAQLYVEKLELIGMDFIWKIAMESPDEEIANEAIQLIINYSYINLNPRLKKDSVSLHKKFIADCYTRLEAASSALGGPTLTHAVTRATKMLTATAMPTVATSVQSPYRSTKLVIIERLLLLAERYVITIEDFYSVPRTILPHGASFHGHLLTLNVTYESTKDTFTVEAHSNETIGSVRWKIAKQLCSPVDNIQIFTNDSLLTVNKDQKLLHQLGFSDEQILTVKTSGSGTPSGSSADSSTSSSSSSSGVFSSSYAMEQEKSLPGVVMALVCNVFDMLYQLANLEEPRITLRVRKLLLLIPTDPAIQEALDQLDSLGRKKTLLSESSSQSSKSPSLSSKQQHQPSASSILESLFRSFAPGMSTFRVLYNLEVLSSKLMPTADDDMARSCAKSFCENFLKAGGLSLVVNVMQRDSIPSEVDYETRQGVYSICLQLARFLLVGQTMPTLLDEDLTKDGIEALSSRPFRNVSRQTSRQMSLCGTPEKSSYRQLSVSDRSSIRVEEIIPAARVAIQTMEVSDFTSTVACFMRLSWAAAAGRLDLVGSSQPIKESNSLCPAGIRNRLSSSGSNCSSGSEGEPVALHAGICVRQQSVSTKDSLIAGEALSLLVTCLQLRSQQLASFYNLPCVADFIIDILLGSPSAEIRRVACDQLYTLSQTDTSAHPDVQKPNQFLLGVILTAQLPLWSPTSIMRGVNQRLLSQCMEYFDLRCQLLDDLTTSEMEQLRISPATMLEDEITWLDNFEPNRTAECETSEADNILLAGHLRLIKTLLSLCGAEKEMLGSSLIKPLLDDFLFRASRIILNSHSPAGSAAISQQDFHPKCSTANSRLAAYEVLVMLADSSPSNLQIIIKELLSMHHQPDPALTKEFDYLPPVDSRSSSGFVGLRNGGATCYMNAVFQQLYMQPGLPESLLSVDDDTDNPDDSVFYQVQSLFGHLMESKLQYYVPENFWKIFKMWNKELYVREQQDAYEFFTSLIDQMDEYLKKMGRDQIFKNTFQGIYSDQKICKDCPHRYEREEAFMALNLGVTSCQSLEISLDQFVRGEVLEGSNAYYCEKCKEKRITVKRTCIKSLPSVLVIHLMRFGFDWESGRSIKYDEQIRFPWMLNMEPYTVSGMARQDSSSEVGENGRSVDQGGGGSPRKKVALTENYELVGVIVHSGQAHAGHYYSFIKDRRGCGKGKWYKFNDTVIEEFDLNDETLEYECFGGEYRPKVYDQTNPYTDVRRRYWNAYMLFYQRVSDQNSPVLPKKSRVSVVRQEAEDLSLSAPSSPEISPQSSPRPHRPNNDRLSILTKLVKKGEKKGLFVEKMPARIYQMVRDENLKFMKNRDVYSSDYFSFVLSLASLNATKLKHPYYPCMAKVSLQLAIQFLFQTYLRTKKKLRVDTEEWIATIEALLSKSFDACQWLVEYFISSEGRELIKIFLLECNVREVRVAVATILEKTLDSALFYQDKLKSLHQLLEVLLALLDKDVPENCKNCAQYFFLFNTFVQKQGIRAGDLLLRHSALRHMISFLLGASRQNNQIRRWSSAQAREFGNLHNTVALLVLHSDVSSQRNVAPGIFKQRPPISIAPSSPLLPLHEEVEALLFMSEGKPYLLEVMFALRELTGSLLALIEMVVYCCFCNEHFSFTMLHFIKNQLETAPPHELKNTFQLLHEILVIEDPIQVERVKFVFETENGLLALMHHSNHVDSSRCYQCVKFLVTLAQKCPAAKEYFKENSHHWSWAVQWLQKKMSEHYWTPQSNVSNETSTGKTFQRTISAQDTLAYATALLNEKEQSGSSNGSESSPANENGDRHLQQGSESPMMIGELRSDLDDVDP

Cc1cccc(NC(=O)[C@@H]2CCCN2C(=O)CCl)n1
inactive: [1] -0.349 | [2] -0.038 | [3] -0.45 | [4] -0.327 | [5] -0.61
